Experimental data as given in PubChem BioAssay AID504885 (Johns Hopkins Ion Channel Center, 2011).
Calls of active or inactive are those of the source.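 The calls were made as follows: active = TRPC6 cation channel blocked by over 30% at any dose tested, plus a fitted dose response curve; inactive = the rest.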

Molecular target: Short transient receptor potential channel 6 (Mus musculus) (UniProt Q61143)
Assay: potency of TRPC6 cation channel blockers – HEK293 cells, membrane potential dye, set 2, SAR follow-up (AID 504885)
Settings: acetylcholine-stimulated; series mostly up to 20 µM

Chain of Short transient receptor potential channel 6 (Mus musculus) (Q61143 whole entry, looked up): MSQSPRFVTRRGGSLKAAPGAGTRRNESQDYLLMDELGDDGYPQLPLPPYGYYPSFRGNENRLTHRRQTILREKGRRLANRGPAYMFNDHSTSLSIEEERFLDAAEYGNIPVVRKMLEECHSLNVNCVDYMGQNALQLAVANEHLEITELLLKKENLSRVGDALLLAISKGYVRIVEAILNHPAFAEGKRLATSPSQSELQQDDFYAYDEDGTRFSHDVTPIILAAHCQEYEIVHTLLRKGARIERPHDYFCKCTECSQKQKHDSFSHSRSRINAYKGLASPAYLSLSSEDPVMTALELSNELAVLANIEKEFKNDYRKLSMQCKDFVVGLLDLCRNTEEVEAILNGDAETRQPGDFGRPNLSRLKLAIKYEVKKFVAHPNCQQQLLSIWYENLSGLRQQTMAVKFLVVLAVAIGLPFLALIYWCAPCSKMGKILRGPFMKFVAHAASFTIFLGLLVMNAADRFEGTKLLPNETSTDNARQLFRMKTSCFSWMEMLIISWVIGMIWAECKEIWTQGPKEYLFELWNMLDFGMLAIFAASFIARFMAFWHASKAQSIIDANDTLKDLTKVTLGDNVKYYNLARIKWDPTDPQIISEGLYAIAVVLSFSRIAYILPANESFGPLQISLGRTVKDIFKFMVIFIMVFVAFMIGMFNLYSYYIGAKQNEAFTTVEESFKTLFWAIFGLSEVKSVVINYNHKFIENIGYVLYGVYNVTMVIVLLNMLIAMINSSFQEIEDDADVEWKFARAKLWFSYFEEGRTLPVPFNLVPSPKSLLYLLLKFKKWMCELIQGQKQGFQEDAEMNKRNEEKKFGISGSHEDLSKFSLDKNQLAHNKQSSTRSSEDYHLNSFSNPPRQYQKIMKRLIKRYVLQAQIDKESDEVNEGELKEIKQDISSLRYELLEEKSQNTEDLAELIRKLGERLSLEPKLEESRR

**Q.** `O=S(=O)(Cc1cc(N2CCOCC2)nc(-c2ccccn2)n1)c1ccccc1` was tested. Which outcome did it give?
**A.** The outcome was “inactive”.

**Q.** With `CSCc1cc(N2CCOCC2)nc(-c2ccccn2)n1` as the compound, how does the outcome read?
**A.** Its outcome is “inactive”.

**Q.** How did the outcome turn out when `Cc1cccc(CN2CCN(Cc3ccc4nsnc4c3)CC2CCO)n1` (stereo not given) was run?
**A.** Its outcome is “inactive”.

**Q.** For `CN1CCN(Cc2ccc3nsnc3c2)CC1CCO` (stereo not given), which outcome is on record?
**A.** The outcome was “inactive”.

**Q.** With `CC(C)CN1CCN(Cc2ccc3nsnc3c2)CC1CCO` (stereo not given) as the compound, how does the outcome read?
**A.** Its outcome is “inactive”.

**Q.** Which outcome does the source give for `Clc1ccc(SCc2cc(N3CCCCC3)nc(-c3ccccn3)n2)cc1` here?
**A.** The outcome was “inactive”.

**Q.** With `CN1CCC(N2CCN(Cc3ccc4nsnc4c3)CC2CCO)CC1` (stereo not given) as the compound, how does the outcome read?
**A.** The outcome was “inactive”.

**Q.** Which outcome does the source give for `CC(C)CCN1CCN(Cc2ccc3nsnc3c2)CC1CCO` (stereo not given) here?
**A.** Its outcome is “inactive”.

**Q.** For `OCCC1CN(Cc2ccc3nsnc3c2)CCN1CCCc1ccccc1` (stereo not given), which outcome is on record?
**A.** Its outcome is “inactive”.

**Q.** Which outcome does the source give for `Cc1ccccc1CN1CCN(Cc2ccc3nsnc3c2)CC1CCO` (stereo not given) here?
**A.** Its outcome is “inactive”.

**Q.** With `CC(C)N1CCN(Cc2ccc3nsnc3c2)CC1CCO` (stereo not given) as the compound, how does the outcome read?
**A.** The outcome was “inactive”.

**Q.** For `Cc1ccc(C)c(N2CCN(C(=O)c3ccc4nsnc4c3)CC2)c1`, which outcome is on record?
**A.** Its outcome is “inactive”.

**Q.** With `CSCc1cc(N(C)c2ccccc2)nc(-c2ccccn2)n1` as the compound, how does the outcome read?
**A.** The outcome was “inactive”.

**Q.** For `O=S(=O)(Cc1cc(N2CCN(c3ccccc3)CC2)nc(-c2ccccn2)n1)c1ccccc1`, which outcome is on record?
**A.** Its outcome is “inactive”.

**Q.** `CC(C)N1CCC(N2CCN(Cc3ccc4nsnc4c3)CC2CCO)CC1` (stereo not given) was tested. Which outcome did it give?
**A.** Its outcome is “inactive”.
